Experimental data taken from ChEMBL document CHEMBL1961873, “Compounds: GSK PKIS; Assays: Nanosyn kinase panel” (2012).

Assays:
[1] = molecular target: Serine/threonine-protein kinase PAK 6 (Homo sapiens) (UniProt Q9NQU5); conditions: at 1 µM;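 further: values are mean percent inhibition of PAK6 kinase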
[2] = tested on: Tyrosine-protein kinase ABL1 (Homo sapiens), P00519 [E255K]; conditions: at 0.1 µM
[3] = tested on: Tyrosine-protein kinase ABL1 (Homo sapiens), P00519 [E255K]; conditions: at 1 µM
[4] = tested on: Tyrosine-protein kinase ABL1 (Homo sapiens), P00519 [H396P]; conditions: at 0.1 µM
[5] = tested on: Tyrosine-protein kinase ABL1 (Homo sapiens), P00519 [H396P]; conditions: at 1 µM
[6] = tested on: Tyrosine-protein kinase ABL1 (Homo sapiens), P00519 [M351T]; conditions: at 0.1 µM
[7] = tested on: Tyrosine-protein kinase ABL1 (Homo sapiens), P00519 [M351T]; conditions: at 1 µM
[8] = tested on: Tyrosine-protein kinase ABL1 (Homo sapiens), P00519 [Q252H]; conditions: at 0.1 µM
[9] = tested on: Tyrosine-protein kinase ABL1 (Homo sapiens), P00519 [Q252H]; conditions: at 1 µM
[10] = tested on: Tyrosine-protein kinase ABL1 (Homo sapiens), P00519 [T315I]; conditions: at 0.1 µM
[11] = tested on: Tyrosine-protein kinase ABL1 (Homo sapiens), P00519 [T315I]; conditions: at 1 µM
[12] = tested on: Tyrosine-protein kinase ABL1 (Homo sapiens), P00519 [Y253F]; conditions: at 0.1 µM
[13] = tested on: Tyrosine-protein kinase ABL1 (Homo sapiens), P00519 [Y253F]; conditions: at 1 µM
[14] = molecular target: Tyrosine-protein kinase ABL1 (Homo sapiens) (UniProt P00519); conditions: at 0.1 µM
[15] = molecular target: Tyrosine-protein kinase ABL1 (Homo sapiens) (UniProt P00519); conditions: at 1 µM
[16] = molecular target: ALK tyrosine kinase receptor (Homo sapiens) (UniProt Q9UM73); conditions: at 0.1 µM
Chain of ALK tyrosine kinase receptor (Homo sapiens) (Q9UM73 19-1620 limits assumed): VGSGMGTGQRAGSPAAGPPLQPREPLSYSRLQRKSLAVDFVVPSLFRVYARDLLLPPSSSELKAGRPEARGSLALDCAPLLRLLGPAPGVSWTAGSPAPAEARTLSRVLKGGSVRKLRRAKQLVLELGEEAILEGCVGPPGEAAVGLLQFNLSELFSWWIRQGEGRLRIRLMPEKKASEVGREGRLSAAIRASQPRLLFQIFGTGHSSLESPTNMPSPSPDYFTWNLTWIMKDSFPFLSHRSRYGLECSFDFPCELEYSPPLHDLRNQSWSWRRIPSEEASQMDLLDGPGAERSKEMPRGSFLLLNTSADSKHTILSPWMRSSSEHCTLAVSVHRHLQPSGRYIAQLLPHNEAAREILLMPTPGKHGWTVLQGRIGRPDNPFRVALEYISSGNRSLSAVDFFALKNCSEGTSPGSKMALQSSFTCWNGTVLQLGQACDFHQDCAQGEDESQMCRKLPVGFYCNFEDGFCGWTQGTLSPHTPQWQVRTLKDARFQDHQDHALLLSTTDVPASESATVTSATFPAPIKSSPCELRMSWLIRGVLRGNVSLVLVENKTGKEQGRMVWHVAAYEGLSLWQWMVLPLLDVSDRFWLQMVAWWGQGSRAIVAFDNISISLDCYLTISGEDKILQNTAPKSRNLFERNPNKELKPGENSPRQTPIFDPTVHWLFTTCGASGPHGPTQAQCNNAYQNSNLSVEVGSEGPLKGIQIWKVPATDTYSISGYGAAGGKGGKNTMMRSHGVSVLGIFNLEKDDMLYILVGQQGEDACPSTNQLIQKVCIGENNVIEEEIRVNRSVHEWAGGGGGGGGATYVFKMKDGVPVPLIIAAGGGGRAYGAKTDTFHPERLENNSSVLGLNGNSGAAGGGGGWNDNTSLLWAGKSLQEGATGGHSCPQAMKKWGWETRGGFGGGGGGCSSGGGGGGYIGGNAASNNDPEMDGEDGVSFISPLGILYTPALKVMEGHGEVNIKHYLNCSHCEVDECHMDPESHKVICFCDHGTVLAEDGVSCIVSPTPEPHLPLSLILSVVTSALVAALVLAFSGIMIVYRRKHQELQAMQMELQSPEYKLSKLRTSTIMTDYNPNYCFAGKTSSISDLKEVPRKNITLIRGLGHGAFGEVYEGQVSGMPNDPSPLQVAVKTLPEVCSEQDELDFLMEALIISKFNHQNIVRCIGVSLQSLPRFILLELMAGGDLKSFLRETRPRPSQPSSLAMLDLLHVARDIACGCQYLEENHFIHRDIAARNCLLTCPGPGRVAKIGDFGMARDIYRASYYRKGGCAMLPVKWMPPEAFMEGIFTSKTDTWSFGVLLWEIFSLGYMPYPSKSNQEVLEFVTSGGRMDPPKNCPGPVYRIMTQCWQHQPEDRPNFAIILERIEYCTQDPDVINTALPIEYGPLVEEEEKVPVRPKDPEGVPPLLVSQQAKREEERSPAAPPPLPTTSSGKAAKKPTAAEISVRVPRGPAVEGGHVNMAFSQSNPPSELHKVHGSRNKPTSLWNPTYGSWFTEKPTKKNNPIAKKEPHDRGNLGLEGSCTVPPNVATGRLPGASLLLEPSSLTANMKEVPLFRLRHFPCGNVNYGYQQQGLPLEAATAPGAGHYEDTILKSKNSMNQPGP

[17] = molecular target: ALK tyrosine kinase receptor (Homo sapiens) (UniProt Q9UM73); conditions: at 1 µM
[18] = molecular target: Tyrosine-protein kinase ABL2 (Homo sapiens) (UniProt P42684); conditions: at 0.1 µM
Chain of Tyrosine-protein kinase ABL2 (Homo sapiens) (P42684 whole entry): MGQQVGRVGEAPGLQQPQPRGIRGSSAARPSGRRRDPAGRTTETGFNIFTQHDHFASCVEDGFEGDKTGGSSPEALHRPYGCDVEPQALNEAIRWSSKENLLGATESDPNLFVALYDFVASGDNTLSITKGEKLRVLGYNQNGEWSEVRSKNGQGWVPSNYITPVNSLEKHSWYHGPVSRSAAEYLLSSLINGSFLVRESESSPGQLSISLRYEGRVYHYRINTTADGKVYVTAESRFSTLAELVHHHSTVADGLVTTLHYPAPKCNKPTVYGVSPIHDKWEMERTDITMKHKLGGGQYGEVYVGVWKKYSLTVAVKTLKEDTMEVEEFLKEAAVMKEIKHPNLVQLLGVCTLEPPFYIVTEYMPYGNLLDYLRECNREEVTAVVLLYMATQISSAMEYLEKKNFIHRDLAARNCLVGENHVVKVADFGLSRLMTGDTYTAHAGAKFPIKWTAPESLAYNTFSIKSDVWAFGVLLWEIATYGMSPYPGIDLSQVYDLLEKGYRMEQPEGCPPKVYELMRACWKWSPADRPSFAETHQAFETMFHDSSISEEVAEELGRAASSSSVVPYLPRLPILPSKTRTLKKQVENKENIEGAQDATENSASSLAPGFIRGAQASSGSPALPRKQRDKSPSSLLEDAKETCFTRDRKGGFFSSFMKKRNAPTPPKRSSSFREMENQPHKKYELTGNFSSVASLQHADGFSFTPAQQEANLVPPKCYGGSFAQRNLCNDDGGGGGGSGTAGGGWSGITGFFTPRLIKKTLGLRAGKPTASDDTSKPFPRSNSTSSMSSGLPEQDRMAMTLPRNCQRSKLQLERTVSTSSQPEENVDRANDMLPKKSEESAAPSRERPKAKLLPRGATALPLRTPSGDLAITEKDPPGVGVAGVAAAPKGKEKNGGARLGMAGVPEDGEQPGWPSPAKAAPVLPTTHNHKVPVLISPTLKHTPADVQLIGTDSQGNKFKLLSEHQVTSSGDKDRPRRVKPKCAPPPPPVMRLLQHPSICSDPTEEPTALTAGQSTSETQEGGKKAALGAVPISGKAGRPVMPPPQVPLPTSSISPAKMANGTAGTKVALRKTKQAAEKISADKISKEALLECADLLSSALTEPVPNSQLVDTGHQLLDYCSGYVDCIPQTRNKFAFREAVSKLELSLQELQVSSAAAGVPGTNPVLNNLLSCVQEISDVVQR

[19] = molecular target: Tyrosine-protein kinase ABL2 (Homo sapiens) (UniProt P42684); conditions: at 1 µM
[20] = molecular target: Tyrosine-protein kinase receptor UFO (Homo sapiens) (UniProt P30530); conditions: at 0.1 µM;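 further: values are mean percent inhibition of AXL from the GSK PKIS screen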
Chain of Tyrosine-protein kinase receptor UFO (Homo sapiens) (P30530 whole entry): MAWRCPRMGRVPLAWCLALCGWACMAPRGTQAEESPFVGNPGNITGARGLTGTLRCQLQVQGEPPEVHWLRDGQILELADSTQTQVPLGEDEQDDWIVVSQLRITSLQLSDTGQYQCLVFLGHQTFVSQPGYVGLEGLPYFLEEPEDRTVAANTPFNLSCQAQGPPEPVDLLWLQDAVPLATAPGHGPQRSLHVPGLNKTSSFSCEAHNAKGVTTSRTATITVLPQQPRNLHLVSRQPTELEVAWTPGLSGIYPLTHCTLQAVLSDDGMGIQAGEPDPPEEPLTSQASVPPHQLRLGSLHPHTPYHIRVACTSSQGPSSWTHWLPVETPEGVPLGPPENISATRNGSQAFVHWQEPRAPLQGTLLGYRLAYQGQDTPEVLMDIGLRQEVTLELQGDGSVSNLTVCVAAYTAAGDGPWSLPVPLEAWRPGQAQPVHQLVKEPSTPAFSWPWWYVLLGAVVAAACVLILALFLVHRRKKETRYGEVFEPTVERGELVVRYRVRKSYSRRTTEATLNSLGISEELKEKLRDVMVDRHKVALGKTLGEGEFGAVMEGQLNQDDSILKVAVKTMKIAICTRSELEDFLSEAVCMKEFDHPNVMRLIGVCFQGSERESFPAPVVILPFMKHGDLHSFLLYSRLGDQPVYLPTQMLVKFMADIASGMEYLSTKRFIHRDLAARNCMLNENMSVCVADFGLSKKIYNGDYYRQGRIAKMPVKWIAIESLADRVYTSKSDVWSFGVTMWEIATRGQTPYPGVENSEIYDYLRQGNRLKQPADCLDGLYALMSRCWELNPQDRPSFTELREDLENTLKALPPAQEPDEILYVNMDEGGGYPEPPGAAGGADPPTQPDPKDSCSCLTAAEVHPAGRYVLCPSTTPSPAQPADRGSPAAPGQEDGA

Chain of Serine/threonine-protein kinase PAK 6 (Homo sapiens) (Q9NQU5 whole entry, looked up): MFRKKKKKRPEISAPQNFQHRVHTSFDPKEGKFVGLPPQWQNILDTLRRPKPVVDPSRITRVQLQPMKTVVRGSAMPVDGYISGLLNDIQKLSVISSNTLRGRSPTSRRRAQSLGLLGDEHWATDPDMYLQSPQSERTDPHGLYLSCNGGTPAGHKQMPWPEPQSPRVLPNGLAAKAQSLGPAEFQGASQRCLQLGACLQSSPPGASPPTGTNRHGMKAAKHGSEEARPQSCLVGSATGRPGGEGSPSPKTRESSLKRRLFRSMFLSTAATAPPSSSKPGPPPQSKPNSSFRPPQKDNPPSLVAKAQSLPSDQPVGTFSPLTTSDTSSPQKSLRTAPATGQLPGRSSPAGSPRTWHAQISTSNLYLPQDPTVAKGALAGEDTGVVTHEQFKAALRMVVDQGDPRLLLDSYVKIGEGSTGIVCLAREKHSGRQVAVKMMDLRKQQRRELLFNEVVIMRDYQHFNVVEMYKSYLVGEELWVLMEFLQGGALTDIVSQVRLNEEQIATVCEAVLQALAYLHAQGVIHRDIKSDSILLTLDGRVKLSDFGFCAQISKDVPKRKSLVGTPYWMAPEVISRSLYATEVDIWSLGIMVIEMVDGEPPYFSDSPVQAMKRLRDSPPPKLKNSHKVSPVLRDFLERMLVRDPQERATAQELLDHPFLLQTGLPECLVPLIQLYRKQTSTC

SMILES	inhibition [1] [%]	inhibition [2] [%]	inhibition [3] [%]	inhibition [4] [%]	inhibition [5] [%]	inhibition [6] [%]	inhibition [7] [%]	inhibition [8] [%]	inhibition [9] [%]	inhibition [10] [%]	inhibition [11] [%]	inhibition [12] [%]	inhibition [13] [%]	inhibition [14] [%]	inhibition [15] [%]	inhibition [16] [%]	inhibition [17] [%]	inhibition [18] [%]	inhibition [19] [%]	inhibition [20] [%]
N#Cc1c(NC(=O)c2ccc(F)cc2)sc2c1CCCC2	-6.51	0.33	1.93	-0.63	0.11	-1.3	2.69	1.76	2.3	1.04	-0.02	0.83	1.49	1.79	4.24	-0.03	1.01	3.54	2.41	-1.93
CCn1c(-c2nonc2N)nc2c(C#CC(C)(C)O)ncc(OC3CCNCC3)c21	76	-0.7	-0.01	2.05	2.1	-0.57	0.51	0.98	0.41	2.72	1.99	-0.54	0.66	4.72	3.17	1.83	4.92	2.02	3.67	-1.51
CC(=O)NCc1cccc(C#Cc2cncnc2Nc2ccc(OCc3cccc(F)c3)c(Cl)c2)c1	-2.72	-0.06	1.65	2.49	-0.68	1.1	-0.38	2.02	-0.7	2	1.56	1.3	2.58	-0.31	2.82	-0.48	0.2	-0.67	-0.87	-0.21
Cc1cccc2c1NC(=O)/C2=N\Nc1ccc(S(N)(=O)=O)cc1	7.35	1.51	6.03	6.45	7.83	0.61	7.81	2.71	7.61	2.54	0.76	4.21	11.3	5.35	11.4	2.99	4.7	3.22	10.1	-3.51
CCn1c(-c2nonc2N)nc2ccccc21	-4.14	3.43	2.16	3.5	0.21	2.29	-3.04	4.29	0.56	2.3	1.53	3.97	4.13	4.4	6.01	1.5	8.1	4.04	3	-0.67
CCNC(=O)O[C@H]1CN[C@H](C#Cc2cc3ncnc(Nc4ccc(OCc5cccc(F)c5)c(Cl)c4)c3s2)C1	4.55	4.1	2.82	3.17	2.6	2.39	0.66	2.61	2.16	1.66	1.84	3.4	1.32	3.63	4.84	1.85	4.55	3.5	5.21	-3.44
Fc1ccc(-c2nn3ncccc3c2-c2ccnc(Nc3ccc4c(c3)OCCO4)n2)cc1	-1.03	10.2	40.9	25.5	69.9	38.6	81	31	75.2	14.1	53.4	29.3	72.2	11.8	62.6	4.64	7.86	10.4	56.1	-9.81
CN1CCC(n2cnc(-c3ccc(F)cc3)c2-c2ccnc(Nc3ccccc3)n2)CC1	-6.61	2.58	4.56	4.83	13.6	0.84	10.2	3.66	9.15	1.45	4.98	3.47	9.91	1.69	11	1.58	2.39	3.42	10.2	-2.82
CC1=C(C(=O)Nc2cc(Cl)c3[nH]ncc3c2)C(c2ccc(C(F)(F)F)cc2)CC(=O)N1 (stereo not given)	-3.39	3.18	3.01	4.1	2.88	1.43	4.53	4.06	4.83	2.02	3.3	3.38	4.41	2.62	1.72	2.22	2.26	3.63	3.51	-4.79
[O-][S+]1CCN(Cc2ccc(-c3ccc4ncnc(Nc5ccc(OCc6cccc(F)c6)c(Cl)c5)c4c3)o2)CC1	-3.68	3.89	6.86	5.46	5.91	1.58	7.69	5.02	6.64	2.49	3.02	4.31	4.49	2.52	5.75	3.34	7.82	1.01	7.14	-4.66
Clc1ccc(-c2nn3ncccc3c2-c2ccnc(Nc3ccccc3)n2)cc1	1.5	2.58	8.98	4.63	20.5	10.4	45.8	5.9	36.2	6.6	30.7	7.15	24.5	3.9	27.6	2.8	2.67	3.8	18.2	-0.26
CNC(=O)c1cccc(C#Cc2cncnc2Nc2ccc(OCc3cccc(F)c3)c(Cl)c2)c1	0.68	0.14	0.64	0.79	1.44	0.11	2.15	1.53	2.58	1.23	2.43	0.77	3.36	0.98	5.91	1.88	3.83	2.79	4.76	-1.87
COc1ccc2[nH]c3c4[nH]c5ccc(OC)cc5c4c4c(c3c2c1)C(=O)NC4=O	-0.34	7.87	36.1	10.7	45.3	10.1	47.7	29.6	72.5	9.34	33.7	15.4	52.3	6.32	34	13.8	58.3	3.1	12.1	11
